Test results: PubChem BioAssay (NCATS)
Results filed as inconclusive are left out. Entries that show only a call come without a potency. Unmarked numbers belong to inactive results. The source made the active and inactive calls. Calls come from the whole dose curve; as a rule, active = well fitted cell-killing curve with a large enough effect; inconclusive = small, poorly fitted or top-dose-only effect, or effect the other way; inactive = no such curve, though single readings can be large or run the other way.
Potency is the fitted concentration of half-maximal effect.

Test: Viability qHTS for spleen associated tyrosine kinase inhibitor (SYKi) drug resistant MV4-11 cells (AID 1963824); note: nearly all actives have a fitted effect of over 35% in size
Conditions: SYKi-resistant MV4-11 viability, CellTiter-Glo, 72 h; series mostly up to 45 µM
Method in brief: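 SYK inhibitor-resistant MV4-11 AML cells, 500 per well, added to predispensed compounds and incubated 72 hr at 37 C, 5% CO2. Viability measured by CellTiter-Glo luminescence after 10 min at room temperature.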
For `C=C1CC2C3(C)C=CC(=O)OC(C)(C)C3CC(OC(C)=O)C2(C)C2C(=O)OC(C)C(=O)C12C` (centres undefined), the Potency was “inactive”.
For `C=CC(C)(CCC=C(C)C)O[C@@H]1O[C@H](CO)[C@@H](O)[C@H](O)[C@H]1O` (some centres undefined), the Potency was “inactive”.
For `COc1ccc(-c2ccc3c(N4CCOCC4)nc(N4CC(C)OC(C)C4)nc3n2)cc1CO` (centres undefined), the Potency was 1030 nM (active).
For `C=CC(C)(O)CC/C=C(\C)C(=O)O[C@@H]1[C@@H](O)[C@H](OC(C)(C=C)CC/C=C(\C)C(=O)O)O[C@H](CO)[C@H]1OC(=O)/C(C)=C/CCC(C)(O)C=C` (some centres undefined), the Potency was “inactive”.
`CC1OC(OC2C(C)OC(OC3C(OC(=O)C45CCC(C)(C)CC4C4=CCC6C7(C)CCC(OC8OC(C(=O)O)C(O)C(O)C8OC8OC(CO)C(O)C(OC9OC(C)C(O)C(O)C9O)C8O)C(C)(CO)C7CCC6(C)C4(C)CC5)OC(CO)C(O)C3O)C(O)C2O)C(O)C(O)C1O` (centres undefined) gave a viability, % of control of 97% [at 9.25 µM].
With `C[C@@H]1O[C@@H](O[C@H]2[C@H](Oc3cc(O)c(C(=O)CCc4ccc(O)cc4)c(O)c3)O[C@H](CO)[C@@H](O)[C@@H]2O)[C@H](O)[C@H](O)[C@H]1O` the Potency was “inactive”.
For `CC(=O)OCC(Cc1ccccc1)NC(=O)C(Cc1ccccc1)NC(=O)c1ccccc1` (centres undefined), the Potency was “inactive”.
In the case of `CC(CCc1ccc(O)cc1)O[C@@H]1O[C@H](CO[C@@H]2OC(CO)[C@H](O)[C@H]2O)[C@@H](O)[C@H](O)[C@H]1O` (some centres undefined), the Potency is reported as “inactive”.
In the case of `CC[N+]1(C/C2=C/CCCCCC2)CCC(NC(=O)C2c3cc(Cl)ccc3Oc3ccc(Cl)cc32)CC1` (centres undefined), the Potency is reported as 3660 nM (active).
With `CS(=O)(=O)c1ccc([C@@H](CC2CCCC2)C(=O)Nc2nccs2)cc1` the Potency was 7420 nM (active).
In the case of `CCOC(=O)OCC/C(SC(=O)OCC)=C(\C)N(C=O)Cc1cnc(C)nc1N`, the Potency is reported as “inactive”.
For `CC1(C)CC[C@]2(C(=O)O[C@@H]3O[C@H](CO)[C@@H](O)[C@H](O)[C@H]3O)CC[C@]3(C)C(=CCC4[C@@]5(C)C[C@@H](O)[C@H](O)[C@@](C)(CO)C5[C@H](O)C[C@]43C)C2[C@@H]1O` (some centres undefined), the Potency was “inactive”.
For `CC(C)C[C@@H]1NC(=O)[C@@H](Cc2ccccc2)NC(=O)C(CCCCCC(=O)C2CO2)NC(=O)[C@@H]2CCCCN2C1=O` (some centres undefined), the Potency was 12.6 nM (active).
In the case of `COC1OC(O)C2(CCC3(O2)C(C)CC2OC(=O)C4(C)CCCC3(C)C24)C1O` (centres undefined), the Potency is reported as “inactive”.
